Compound activity deposited in PubChem BioAssay by National Center for Advancing Translational Sciences (NCATS).
Hits are enriched below; roughly 12% of the tested compounds scored in any of these assays.
Sfp inh = inhibitors of Bacillus subtilis Sfp phosphopantetheinyl transferase; Biochemical Sfp PPTase activity, qHTS; Potency, µM, inactives show largest response in the series, negative = inhibition, actives largely listed as inhibitors; AID 1490; Q9F4F7; 310,000 tested, 3.5% active;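 also: the enzyme is Sfp with the accession as filed and its product quenches rhodamine fluorescence; 0% = enzyme reaction without inhibitor and -100% = no enzyme wells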
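Sfp 15 nM + cpd, 15 min RT; start w/ rhodamine-CoA 5 uM, BHQ-2-YbbR 12.5 uM (final); 50 mM Hepes pH 7.6, 10 mM MgCl2, 0.01% NP-40, 0.01% BSA; read 525/598 nm at 0 and 30 min.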
JMJD2A Tudor inh = blocks the human JMJD2A Tudor domain. Potency, µM (titrated, usually from 114 µM), for the others: top-dose activity change, negative = inhibition, most hits filed as inhibitors. AlphaScreen JMJD2A-Tudor / H3K4me3 peptide binding. 390,000 tested, 4.4% active. AID 504339. O75164; also: % is scaled to controls: 0 for no effect and ±100 for the full control effect; nearly all actives have a fitted effect of over 50% in size
TDP1 inh = blocks human tyrosyl-DNA phosphodiesterase 1. Q9NUW8. recombinant TDP1, AlphaScreen DNA substrate cleavage. Potency, µM (titrated, usually from 130 µM), for the others: at the highest dose activity change, negative = inhibition, actives largely listed as inhibitors. 350,000 tested, 0.28% active; also: % is scaled to controls: 0 for no effect and ±100 for the full control effect; nearly all actives have a fitted effect of over 40% in size
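Enzyme-compound mixtures sat 15 min at room temperature, followed by a 5 min reaction with 15 nM final substrate and 10 min with AlphaScreen beads. Recombinant human Tdp1 was used at 1 nM final.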
BAZ2B inh = blocks human BAZ2B; AlphaScreen BAZ2B-H3K14Ac peptide displacement; Potency, µM (doses to about 114 µM), without a hit: top-dose activity change, negative = inhibition, hits mostly inhibitors; 360,000 tested, 4.4% active; AID 504333; also: % is scaled to controls: 0 for no effect and ±100 for the full control effect; nearly all actives have a fitted effect of over 60% in size
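Compounds, titrated to a top concentration of 110 uM, were incubated 30 min at room temperature with preformed BAZ2B/acetyl-K14 H3 peptide complex (50 nM each). Proximity signal was measured by AlphaScreen after 20 min with beads.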
HP1b chromo inh = blocks HP1-beta chromodomain binding to methylated histone tails. 390,000 tested, 0.56% active. AID 540317. P83916. AlphaScreen HP1-beta / biotin-H3K9me3 peptide binding. Potency, µM (highest dose often 114 µM), without a hit: at the top dose activity change, negative = inhibition, most hits filed as inhibitors; also: nearly all actives have a fitted effect of over 70% in size
Target sequence (P83916 whole entry, looked up): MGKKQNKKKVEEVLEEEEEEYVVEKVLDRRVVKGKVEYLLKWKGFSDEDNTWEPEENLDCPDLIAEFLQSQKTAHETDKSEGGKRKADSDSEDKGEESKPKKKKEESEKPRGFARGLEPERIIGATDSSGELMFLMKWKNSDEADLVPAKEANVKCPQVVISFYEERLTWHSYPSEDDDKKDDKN
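HP1-beta protein (50 nM final) preincubated 30 min at room temperature with biotinylated H3(1-18)K9me3 peptide (50 nM) in PBS pH 7.4, 0.01% Tween-20, then compound added for 30 min. AlphaScreen streptavidin donor/nickel chelate acceptor beads (10 ug/mL final), 30 min dark, luminescence read.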
G9a block = G9a (human) methyltransferase inhibition; Q96KQ7; G9a H3K9 monomethylation, AlphaScreen, 2 h; Potency, µM (series often up to 102 µM), for the others: at the top dose activity, negative = inhibition, hits mostly inhibitors; 350,000 tested, 8.8% active; AID 504332; also: % is scaled to controls: 0 for no effect and ±100 for the full control effect; nearly all actives have a fitted effect of over 75% in size
Target sequence (Q96KQ7 913-1193 limits assumed): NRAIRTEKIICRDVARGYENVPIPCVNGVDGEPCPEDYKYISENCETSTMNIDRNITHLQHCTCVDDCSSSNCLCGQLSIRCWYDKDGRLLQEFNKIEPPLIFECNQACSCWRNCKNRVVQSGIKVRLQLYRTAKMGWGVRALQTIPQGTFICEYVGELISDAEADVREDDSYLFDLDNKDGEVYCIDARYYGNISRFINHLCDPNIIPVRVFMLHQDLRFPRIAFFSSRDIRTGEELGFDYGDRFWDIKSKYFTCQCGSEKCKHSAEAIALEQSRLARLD
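AlphaScreen read-out: biotin-H3K9 peptide (500 nM) methylation by 20 nM enzyme with 20 uM SAM, 2 h at room temperature after 15 min compound preincubation; anti-monomethyl H3K9 antibody plus donor/acceptor beads, 10 min dark.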
Numbers without * were called inactive; ! = a repeat was not active; [ ] = remark or other dose. Calls follow the shape of the dose curve; as a rule, active = well fitted curve in the direction sought with a large enough effect; inconclusive = small, poorly fitted or top-dose-only effect, or another doubt; inactive = no such curve, though single readings can be large; an effect the other way counts as inactive or inconclusive. Potency is read from the fitted curve at half-maximal effect.

What do the screens show for `CN1CCN(c2ccc(N)cc2)CC1`?
Sfp inh: 9%; JMJD2A Tudor inh: inconclusive; TDP1 inh: 5%; BAZ2B inh: inconclusive; HP1b chromo inh: -11%; G9a block: 13µM*

Results for Nc1ccc(CCN2CCCC2)cc1 ?
Sfp inh: 11%; JMJD2A Tudor inh: 3%; TDP1 inh: 5%; BAZ2B inh: -19%; HP1b chromo inh: 33%; G9a block: 40µM*

How did OC[C@H]1O[C@@H](n2cnc3cc(Cl)c(Cl)cc32)[C@H](O)[C@H]1O do in these assays?
Sfp inh: 11%; TDP1 inh: 9%; G9a block: inconclusive

How did C[N+]1(C)CCO[C@](O)(c2ccc(-c3ccc([C@]4(O)C[N+](C)(C)CCO4)cc3)cc2)C1 do in these assays?
Sfp inh: 14%; TDP1 inh: 2%[21 µM]; G9a block: 13%[21.5 µM]

Results for O=c1c2ccccc2nc(/C=C/c2ccc(O)c(O)c2)n1-c1ccccc1 ?
Sfp inh: -15%; JMJD2A Tudor inh: -34%; BAZ2B inh: inconclusive; HP1b chromo inh: -15%; G9a block: 7.9µM*

How did C[n+]1c(-c2ccccc2)c2cc(N)ccc2c2ccc(N)cc21 do in these assays?
Sfp inh: -6%; JMJD2A Tudor inh: inconclusive; BAZ2B inh: 40µM*; HP1b chromo inh: -21%; G9a block: inconclusive

What do the screens show for `O=c1ccc2cc(O[C@H]3OC(CO)C(O)C(O)C3O)c(O)cc2o1` (stereo partly specified)?
Sfp inh: -3%; TDP1 inh: -10%[56.1 µM]; G9a block: -18%[2.33 µM]

How did COc1ccc2[nH]c(C)c(CCN3CCC(=O)C(C)C3C)c2c1 (stereo unspecified) do in these assays?
Sfp inh: 5%; JMJD2A Tudor inh: inconclusive; TDP1 inh: 4%; BAZ2B inh: inconclusive; HP1b chromo inh: 14%; G9a block: inconclusive

Results for COc1ccc(CCNC(=O)CCn2c(=O)c3ccccc3n(Cc3ccc(Cl)cc3)c2=O)cc1OC ?
JMJD2A Tudor inh: 1%; TDP1 inh: -1%; BAZ2B inh: 9%; HP1b chromo inh: 58%; G9a block: 5%[59 µM]

What do the screens show for `Cc1cccn2c(=O)c(C=Nc3ccccc3)c(NCc3ccco3)nc12`?
Sfp inh: 50µM*; JMJD2A Tudor inh: -24%; TDP1 inh: 1%; BAZ2B inh: inconclusive; HP1b chromo inh: 35%; G9a block: 50µM*

Results for COc1cc(OC)c(/C=C2\C(=O)Nc3ccccc32)c(OC)c1 ?
JMJD2A Tudor inh: 56µM*; BAZ2B inh: 45µM*; HP1b chromo inh: inconclusive; G9a block: inconclusive

How did COC1C(O)C(C)O[C@@H](OC2CC[C@@]3(C)C4CC[C@]5(C)C(C6=CC(=O)OC6)CC[C@@]5(O)C4CC[C@@H]3C2)C1O (stereo partly specified) do in these assays?
Sfp inh: 10%; TDP1 inh: 14%[56.1 µM]

Results for CCOC(=O)C1(CCc2ccccc2)CCN(C2CCSCC2)CC1 ?
Sfp inh: 79µM*; JMJD2A Tudor inh: -18%; TDP1 inh: 3%; BAZ2B inh: -11%; HP1b chromo inh: 20%

How did COc1cc(-c2ccc(-[n+]3nc(-c4ccccc4)nn3-c3ccc([N+](=O)[O-])cc3)c(OC)c2)ccc1-[n+]1nc(-c2ccccc2)nn1-c1ccc([N+](=O)[O-])cc1 do in these assays?
Sfp inh: 8%; G9a block: inconclusive

What do the screens show for `CC(C)(O)[C@H]1O[C@H]2CC[C@@]3(C)[C@@](O)(CC[C@H]4Cc5c([nH]c6ccccc56)[C@@]43C)C2=CC1=O`?
Sfp inh: 11%; JMJD2A Tudor inh: inconclusive; TDP1 inh: 7%; BAZ2B inh: inconclusive; HP1b chromo inh: -14%; G9a block: 32µM*

Results for O=C(O)[C@@H]1Cc2[nH]cnc2C(c2cccnc2)N1 (stereo partly specified) ?
Sfp inh: inconclusive; TDP1 inh: 10%

Results for Cc1cc(C)cc(Oc2nc3ccccn3c(=O)c2/C=C(\C#N)c2nc3ccccc3s2)c1 ?
JMJD2A Tudor inh: -12%; TDP1 inh: 3%; BAZ2B inh: -18%; HP1b chromo inh: 50%; G9a block: 3.5µM*

How did COc1ccc2[nH]c(C)c(CCNCc3cc(OC)c4c(c3)OCO4)c2c1 do in these assays?
JMJD2A Tudor inh: 1.3µM*; TDP1 inh: 8%; BAZ2B inh: 45µM*; HP1b chromo inh: inconclusive; G9a block: inconclusive

What do the screens show for `Cc1cc(N(CCCl)CCCl)ccc1/C=N/N=C(\N)c1cnccn1`?
JMJD2A Tudor inh: 14µM*; HP1b chromo inh: inconclusive

Results for NC(=O)O ?
Sfp inh: 12%; TDP1 inh: 5%

What do the screens show for `COc1ccc(CNC(=O)/C=C/c2ccc3[nH]cc(CCN(C)C)c3c2)cc1`?
Sfp inh: 5%; JMJD2A Tudor inh: -33%; TDP1 inh: 11%[56.1 µM]; BAZ2B inh: inconclusive; HP1b chromo inh: 20%; G9a block: 40µM*!

What do the screens show for `CCc1ccccc1NC(=O)NNS(=O)(=O)c1cc(C)ccc1C`?
Sfp inh: 5%; JMJD2A Tudor inh: -14%; TDP1 inh: 4%; BAZ2B inh: 0%; HP1b chromo inh: 21%; G9a block: 58%

How did COC(=O)CCCCC1SCC(NC(=O)c2ccccc2)C1Cl (stereo unspecified) do in these assays?
Sfp inh: 0%; JMJD2A Tudor inh: -12%; TDP1 inh: 0%; BAZ2B inh: 79µM*; HP1b chromo inh: 36%; G9a block: -41%

How did O=c1[nH]c(=S)[nH]c(O)c1N=Nc1ccc(S(=O)(=O)N2CCOCC2)cc1 do in these assays?
Sfp inh: -18%; JMJD2A Tudor inh: -29%; TDP1 inh: 20µM*; BAZ2B inh: inconclusive; HP1b chromo inh: 18%

How did CCN1C[C@]2(C)CC[C@H](O)[C@@]34C5C[C@@H]6[C@@H](OC)C[C@@](O)(C5[C@H]6O)[C@@H](CC23)[C@@H]14 (stereo partly specified) do in these assays?
Sfp inh: 18%; TDP1 inh: 4%

Results for CC1=CC(=C2C(=O)NC(=O)NC2=O)C=C(C(F)(F)F)N1Cc1ccccc1 ?
Sfp inh: 1%; JMJD2A Tudor inh: -12%; TDP1 inh: 7%; BAZ2B inh: -13%; HP1b chromo inh: 33%

Results for COC(=O)C1=CO[C@@H](C)[C@@H]2CN3CC[C@]4(C(=O)Nc5c4ccc(OC)c5OC)[C@H]3C[C@H]12 ?
Sfp inh: 2%; TDP1 inh: 8%

What do the screens show for `CC(=O)Nc1cc(Cl)c(N=Cc2ccc(O)cc2O)cc1Cl`?
Sfp inh: -17%; JMJD2A Tudor inh: -6%; TDP1 inh: 5%; BAZ2B inh: -36%; HP1b chromo inh: 33%; G9a block: 56µM*
